# Screening data as filed in PubChem.
# Giardia killer: kills Giardia lamblia; Giardia lamblia trophozoite viability; activity change, % at 7.66 µM, hits read low; 0.15% of 340,000 active; AID 540267; in the data active = activity change below about -80%; inconclusive = between about -30% and that limit;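 also: parasites exposed to compound for two days anaerobically before the ATP read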
#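 ATP-content bioluminescence gauges trophozoite survival. Cells (100/well) receive compound and incubate anaerobically for 48 hrs at 37 deg C; detection reagent follows for 15-30 min at room temperature.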
# KB-3-1 tox: KB-3-1 parental cell cytotoxicity | AID 1347075 | KB-3-1 viability, CellTiter-Glo ATP luminescence, 72 h | 1.4% of 400,000 active | Potency, µM (series often up to 46.1 µM), usual class: cytotoxic; also: potency is read from the fitted curve at half-maximal effect; nearly all actives have a fitted effect of over 60% in size
#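 Parental KB-3-1 viability, qHTS format: 72 h compound exposure, 37 °C; CellTiter-Glo; media-only wells and DMSO plates as controls; concentration-effect fits on corrected data.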
# A549 viability: A549 cytotoxicity, counter-screen for Nrf2 inhibitors. A549 ARE-Fluc cells, CellTiter-Fluor viability, 18-24 h. Potency, µM (highest dose often 46 µM), for the others: top-dose activity change, negative = cytotoxicity, most hits filed as inhibitors. 0.16% of 390,000 active; also: potency is read from the fitted curve at half-maximal effect
#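 A549 ARE-Fluc cells in 5% FBS OPTI-MEM, 5000 cells/well, rested 2 h then exposed to compounds in concentration-response for 18-24 h at 37 °C. Viability by CellTiter-Fluor fluorescence (Ex 405/Em 525) after 30 min; luciferase luminescence (BugLite, 15 min, RT) read afterwards.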
# KB-V1 cytotox: kills drug-selected multidrug resistant KB-V1 cells; KB-V1 MDR cells viability, CellTiter-Glo, 72 h; 3.4% of 400,000 active; Potency, µM (highest dose often 46.1 µM), actives largely listed as cytotoxic; also: potency is read from the fitted curve at half-maximal effect; nearly all actives have a fitted effect of over 60% in size
#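 Compound-treated KB-V1 multidrug-resistant cells, 72 h, 37 degrees C; viability by CellTiter-Glo. Fitted qHTS curves give the values.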
# PI4K2A block: blocks human PI4K2A kinase activity; activity change, negative = inhibition, % at 76.9 µM; purified PI4K2A, ADP-Glo luminescence, 1 h; active compounds read low; Q9BTU6; 0.13% of 420,000 active; in the data active = activity change below about -50%; inconclusive = mostly about -30% to -49%;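 also: -100% = wells without enzyme as full effect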
# Target sequence (Q9BTU6 whole entry, looked up): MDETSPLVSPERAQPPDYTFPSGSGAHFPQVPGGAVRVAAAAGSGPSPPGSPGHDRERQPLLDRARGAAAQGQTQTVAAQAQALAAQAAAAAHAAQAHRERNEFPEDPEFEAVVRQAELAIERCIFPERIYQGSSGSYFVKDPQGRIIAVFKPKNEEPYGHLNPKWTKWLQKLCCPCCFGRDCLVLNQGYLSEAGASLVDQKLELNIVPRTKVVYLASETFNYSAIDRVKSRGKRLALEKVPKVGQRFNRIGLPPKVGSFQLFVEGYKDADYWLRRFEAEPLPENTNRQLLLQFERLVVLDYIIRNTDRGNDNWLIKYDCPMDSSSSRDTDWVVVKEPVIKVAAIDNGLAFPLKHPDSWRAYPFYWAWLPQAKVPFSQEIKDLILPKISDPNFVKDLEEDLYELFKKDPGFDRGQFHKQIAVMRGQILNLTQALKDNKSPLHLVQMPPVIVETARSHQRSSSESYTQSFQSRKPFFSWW
#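 PI4K2A activity was measured by ADP-Glo luminescence: enzyme (4 ug/mL stock) and phosphatidylinositol (1.2 mM stock) in Tris pH 7.5/MgCl2/EGTA/Triton X-100 buffer were reacted with ATP (300 microM stock) for one hour at ambient temperature.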
# Nrf2 block: blocks Nrf2 signaling; A549 ARE-Fluc reporter, luciferase luminescence, 18-24 h; Potency, µM (highest dose often 46 µM), inactives show at the highest dose activity change, negative = inhibition, usual class: inhibitors; 2.1% of 360,000 active; AID 504444; also: potency is read from the fitted curve at half-maximal effect; nearly all actives have a fitted effect of over 60% in size
#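 In this cell-based qHTS, ARE-driven firefly luciferase in A549 cells reports Nrf2 activity; the luminescent signal after BugLite lysis is the measured value, with a prior CellTiter-Fluor read for cell health.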
# Active calls of the source: *; i = inactive; ? = inconclusive; / = no result shown; ! = not active in a repeat; [ ] = another dose, or the depositor's remark. A selection: hits, their analogues and other compounds. The true share with any hit is near 5.7%. Unless noted, calls follow the shape of the dose curve; as a rule, active = well fitted curve in the direction sought with a large enough effect; inconclusive = small, poorly fitted or top-dose-only effect, or another doubt; inactive = no such curve, though single readings can be large; an effect the other way counts as inactive or inconclusive. Unless noted, % is scaled to controls: 0 for no effect and ±100 for the full control effect.
SMILES,Giardia killer,KB-3-1 tox,A549 viability,KB-V1 cytotox,PI4K2A block,Nrf2 block
CCN(CC)CCCNC(=O)c1ccc2c(c1)sc1nc(-c3ccc(C)cc3)cn12,/,16µM*,0%,?,0,17%
O=C(CCNC(=O)c1ccc(Br)cc1)NC1CCCCCC1,3,i,-5%,16µM*,-3,-24%
CC(C)CC(NC(=O)c1ccc(Cl)cc1)C(=O)OCC(=O)c1ccc2c(c1)NC(=O)CO2 (stereo not drawn),-4,7.3µM*,21µM*,i,0,16µM*
Cc1ccccc1NC(=O)Cn1nnc(C(=O)NCc2cccs2)c1N,/,3.3µM*,-2%,i,2,3%
O=C(/C=C/c1ccc(-c2ccccc2)cc1)NC1=NCCS1,/,/,/,/,-5,/
CC(C)C(=O)NC(c1cccc([N+](=O)[O-])c1)c1ccc2cccnc2c1O (stereo not drawn),9,?,-12%,?,3,?
C/C(=N\NC(=O)c1nnn(-c2nonc2N)c1CN1CCc2ccccc21)c1ccccc1O,10,?,-14%,i,-8,12µM*
c1ccc(Cn2c[n+](Cc3ccccc3)c3ccccc32)cc1,-18,23µM*,-5%,i,-4,-4%
CC1CCN(S(=O)(=O)c2ccc3c(c2)C(=NO)c2cc(S(=O)(=O)N4CCC(C)CC4)ccc2-3)CC1,5,?,5.2µM*,i,12,4.1µM*
Cc1ccc(C(=O)c2ccc(O)cc2)cc1C,4,i,1%,i,-1,15%
CS(=O)(=O)N1CCC[C@]2(CC[C@H](CCC#N)O2)C1,/,/,/,/,-2,/
CCOC(=O)c1ccc(NCc2ccc(N(C)C)cc2)cc1,6,i,?,i,2,0%
Cc1cc[n+](CC(=O)c2ccccc2)c2ccccc12,-2,i,-3%,i,0,-14%
COc1ccccc1-c1oc2ccccc2c1-c1ccc2c(c1)OCO2,14,i,9%,i,?,14%
O=C(Nc1ccccc1C(F)(F)F)N1CCC(CN2CCc3ccccc3C2)CC1,/,/,-3%,/,4,?
CCn1c(CN2CCOCC2)nc2cc(NC(=O)c3ccc([N+](=O)[O-])cc3)ccc21,/,16µM*,0%,?,2,9.2µM*
Cc1cc(-c2n[nH]c(=S)n2/N=C/C(Cl)=C/c2ccccc2)n[nH]1,-20,?,0%,21µM*,9,5%
CC1(C)CC(=O)C2=C(C1)Oc1ncn(Cc3ccco3)c(=N)c1C2c1ccccc1 (stereo not drawn),1,i,-14%,?,1,?
Cc1cnc(C(=O)Nc2nc(-c3ccccc3)cs2)cn1,10,i,9%,23µM*,0,-21%
O=C(NC1CCCCN(Cc2ccc(Cl)cc2)C1=O)c1ccccc1-c1ccc(Cl)c(Cl)c1 (stereo not drawn),/,/,/,/,-1,/
O=C(CSc1nc2ccccc2c(=O)n1Cc1ccco1)c1ccccc1,5,i,14%[1.84 µM],i,0,18µM*
CC1(C)Cc2c(sc3[nH]c(=S)n(Cc4ccccc4)c(=O)c23)CO1,-12,?,?,?,1,16µM*
Cc1c(C(=O)NC(C)c2ccccc2)c(-c2ccccc2)nn1-c1ccccc1 (stereo not drawn),-9,i,7%,i,4,/
CC(=O)c1cccc(NS(=O)(=O)c2ccc3c(c2)oc(=O)n3C)c1,12,?,-16%,16µM*,5,8%
COc1ccc(CC(=O)OCn2nnc3ccccc3c2=O)cc1OC,15,i,14%,i,-2,20%
SMILES,Giardia killer,KB-3-1 tox,A549 viability,KB-V1 cytotox,PI4K2A block,Nrf2 block
Cc1cccc(C(=O)OCC(=O)c2c(N)n(CC(C)C)c(=O)n(C)c2=O)c1O,1,?,-15%,i,4,18µM*
COc1ccccc1CNC(=O)c1c(N)n(CCCN2CCOCC2)c2nc3ccccc3nc12,21,i,?,?,-1,18µM*
COc1ccc(CCNC(=O)c2ccc(CS(=O)(=O)c3ccc(C)cc3)o2)cc1OC,-7,?,8%,4.6µM*!,6,21µM*
CCOC(=O)[C@@H](CCc1ccccc1)N[C@@H](C)C(=O)N1CCC[C@H]1C(=O)O,/,/,/,/,-4,/
CCOC(=O)C1=C(CN(CC)Cc2ccccc2)NC(=O)NC1c1ccc(OC(C)C)cc1 (stereo not drawn),/,?,?,?,0,18µM*
Cc1cc(NC(=O)C(C)SCC(=O)OCC(=O)N(Cc2ccccc2)C(C)(C)C)no1 (stereo not drawn),-2,i,8%,i,3,0%
CCC(C)(C)NC(=O)C(c1ccccc1F)N(Cc1ccco1)C(=O)c1csnn1 (stereo not drawn),-10,i,22%,18µM*,3,27%
O=C(CSc1nnc(SCc2cccc3ccccc23)s1)Nc1ccc(C(=O)O)cc1,0,i,4%,i,-3,1%
CC(C)(C)NC(=O)CON=C1c2ccccc2-c2ccccc21,2,i,-3%,16µM*,6,?
CC(=O)c1cccc(NC(=O)/C=C/c2ccc(S(=O)(=O)N3CCOCC3)cc2)c1,10,i,-8%,i,4,-25%
CCc1ccc(NC(=O)[C@H](Cc2c[nH]c3ccccc23)NC(=O)[C@@H]2Cc3ccccc3CN2)cc1,-22,5.2µM*,2%,?,0,?
Cc1cc(C)c2c(c1)/C(=c1/sc3n(c1=O)CN(c1ccccc1)CN=3)C(=O)N2,-2,?,-9%,16µM*,-1,-1%
O=C(COC(=O)c1cccnc1Cl)c1ccccc1,5,i,-7%,i,-71*,?
S=C(NCCc1ccccn1)Nc1cccc(Cl)c1,1,i,1%,21µM*,6,4%
Cc1noc(C)c1CSc1nnc(-c2cccnc2)n1C1CCCCC1C (stereo not drawn),29,i,0%,23µM*,7,-24%
